A selection: hits, their analogues and other compounds. The true share with any hit is near 12%.
Lassa entry inh: Lassa virus entry inhibition; Potency, µM (series often up to 37.9 µM), for inactives: at the highest dose activity change, negative = inhibition, most hits filed as inhibitors; Lassa virus pseudotype entry inhibition, cell reporter; hit rate 1.2% among 300,000; calls by dose curve; tested in HEK293 cells; further: potency means the concentration at half of the fitted maximal effect; on the % scale 0 is the no-effect control and ±100 the full control effect; nearly all actives have a fitted effect of over 50% in size
Cycloheximide cs: counter-screen hit for Shiga toxin inhibitors, cycloheximide | cell reporter, cycloheximide protein synthesis inhibition counterscreen | max response, % | hit rate 12% among 300,000 | AID 2314; in the data active means max response mostly above about 13%, no sharp cut-off; inactive means mostly below about 14%; further: read at 38.3 µM for the half of the compounds with a filed dose; 0% is about no effect
Shiga inhibitor: inhibitors of Shiga toxin in Vero cells | Vero cells, Shiga toxin protein synthesis inhibition reporter | inhibition, % at 38.7 µM | hit rate 9.2% among 290,000; in the data active means inhibition mostly above about 28%, no sharp cut-off; inactive means mostly below about 43%; further: 0% is about no effect
Marburg entry inh: inhibitors of Marburg virus binding or cell entry; Marburg virus pseudotyped entry inhibition, cell reporter; Potency, µM (doses to about 37.8 µM), for the others: at the top dose activity change, negative = inhibition, hits mostly inhibitors; hit rate 1.8% among 300,000; calls by dose curve; tested in HEK293 cells; further: potency means the concentration at half of the fitted maximal effect; on the % scale 0 is the no-effect control and ±100 the full control effect
* hit, by the source's call; ? = inconclusive; · = not tested or not shown; [ ] = dose if it differs, or a comment.

SMILES | Lassa entry inh | Cycloheximide cs | Shiga inhibitor | Marburg entry inh
COc1ccc2nc(C)c3cc(C)oc3c2c1 | -0.2% | 0.3 | -8.6 | 2.1%
CC1CCN(c2oc(-c3ccc(F)cc3)nc2C#N)CC1 | -16.1% | 40.5* | 62.4* | -5.4%[46.1 µM]
CN(C(=O)C1CCC1C(=O)O)c1nc(-c2ccc(Cl)s2)cs1 (stereo not given) | 3.0% | 9.4 | 26.4 | ?
COc1cccc(C(=O)Nc2cccc3cccnc23)c1OC | · | 22.2* | · | ·
O=C(CSc1ncccn1)Nc1cccc2ccccc12 | 5.0%[46.1 µM] | 21.8* | 19.6 | 5.3%[46.1 µM]
O=C(Nc1nc2ccccc2s1)C1CCN(S(=O)(=O)c2cc([N+](=O)[O-])ccc2Cl)CC1 | · | 20.7* | 49.7* | ·
O=C(Nc1nc2cc3c(cc2s1)OCO3)c1ccc(N2C(=O)CCC2=O)cc1 | · | -0.1 | 19.3 | ·
O=C(COc1ccc(OCc2ccccc2)cc1)NN=C1CCCC1 | 13.8% | 12.7 | 44.1 | -12.4%[14.2 µM]
CN(C)S(=O)(=O)c1cc(NC(=O)CN2CCc3ccccc32)ccc1Cl | 4.8%[46.1 µM] | 29.9* | 28.0 | 11.8%[46.1 µM]
Cc1ccc(C2CC(c3ccccc3)=NN2c2ccccc2)o1 (stereo not given) | 5.0% | 21.3* | 63.8* | 9.3%
COc1ccc(Cl)cc1NC(=O)CSc1nnc(-c2ccco2)o1 | 10.8% | 13.9 | -31.4 | ?
O=C(N/N=C1/CC2C=CCC12)c1ccc(Br)o1 (stereo not given) | ? | 73.9* | 74.7* | ?
COc1ccc(-c2ccc(SCC(=O)NC3CCCCC3)nn2)cc1 | 1.3% | 8.9 | 47.4 | 4.4%[46.1 µM]
CC(C)CC(c1nnnn1CC1CCCO1)N1CCN(c2cccc(Cl)c2)CC1 (stereo not given) | ? | -0.4 | 0.9 | -21.6%
CCOC(=O)c1nn(-c2cc(C(=O)OC)cc(C(=O)OC)c2)cc1O | -19.8% | -2.6 | -18.4 | 14.4%
CCOc1ccc(-c2cc(C(=O)O)c3ccccc3n2)cc1 | 11.6µM* | -1.5 | -12.8 | 20.6µM*
Cn1c(O)c(/C=N/NC(=O)c2cc3ccccc3cc2O)c2ccccc21 | -25.1% | 20.8 | 79.8* | ?
O=C(COC(=O)c1ccccc1Nc1ccccc1)c1ccccc1 | -16.4% | 29.8* | 34.7 | 3.4%
O=C(Nc1nc2c(Br)cc(Br)cc2c(=O)s1)c1ccco1 | 6.6% | -0.8 | -1.7 | -5.0%[46.1 µM]
Cc1nn(-c2ccccc2)c(=S)c2ccccc12 | ? | 19.9* | 60.1* | ?
COCCNC(=S)N1CCN(c2nc3ccccc3s2)CC1 | · | 32.1* | 93.3 | ·
C(=C\c1ccco1)/C1=NN(c2ccccc2)C(c2ccco2)C1 (stereo not given) | -0.1% | 40.4* | 79.9* | ?
CC(/C=N/NC(=O)c1ccccn1)=C\c1ccco1 | · | 32.7* | 94.3* | ·
Cc1ccc(/C=C(\C#N)C(=O)NC(C)C)o1 | 10.4%[46.1 µM] | 7.6 | 11.8 | 26.1%[46.1 µM]
CCC/C(=N\NC(=O)CNC(=O)/C=C/c1ccco1)c1ccccc1 | 9.5% | 12.7* | -112.4 | 2.1%
SMILES | Lassa entry inh | Cycloheximide cs | Shiga inhibitor | Marburg entry inh
COc1ccc(-c2nnc(SCC(=O)NC3CCCCC3)n2N)cc1 | -11.6% | · | · | 2.7%[46.1 µM]
O=C(NCCNCCO)C1(C(F)(F)F)CC(CCc2ccccc2)CCCO1 (stereo not given) | · | -2.8 | -3.3 | ·
CC(=O)NC1=NN(C(C)=O)C(c2ccc(C)cc2)S1 (stereo not given) | 12.7% | 2.9 | -3.4 | ?
Cn1nc(C(F)(F)F)c(-c2ccc(Br)cc2)c1NC(=O)c1ccco1 | · | -0.7 | -9.8 | ·
N#Cc1ccc(C(=O)NCC(c2ccco2)N2CCCCC2)cc1 (stereo not given) | 2.3% | -1.8 | 6.5 | -2.5%
O=[N+]([O-])c1ccc(-c2nnc(S)n2-c2ccccc2)cc1 | · | 28.4* | · | ·
COc1cccc(CNC(=O)c2nnn(CC(=O)Nc3cccc(C)c3)c2N)c1 | · | 1.5 | -2.7 | ·
O=C(Nc1ccc(N2CCOCC2)c(F)c1)c1cccs1 | ? | 43.6* | 52.8* | -26.5%[46.1 µM]
CN(C(=O)COC(=O)c1ccc(C(C)(C)C)cc1)C1CCS(=O)(=O)C1 (stereo not given) | -11.0% | · | · | 3.9%
Cc1cc(NC(=O)Cn2nc([N+](=O)[O-])c(Br)c2C)no1 | ? | 1.5 | 8.4 | ?
Cc1cc(Oc2ccc(N)cn2)ccc1Cl | -3.6% | 12.6 | 35.3 | 8.1%
CC(=O)Oc1ccc2cc(-c3ccccc3)c(=O)oc2c1 | ? | 34.4* | 53.1* | 28.5%
O=C(CC1NCCNC1=O)Nc1cccc(F)c1 (stereo not given) | 15.9%[46.1 µM] | · | · | ?
Cc1nc(N)sc1C(=O)N/N=C/c1ccco1 | -3.5% | -3.6 | 1.7 | -7.5%
O=C1C[C@@H](c2ccccc2Cl)N1S(=O)(=O)c1ccccc1[N+](=O)[O-] | · | -10.6 | 2.0 | ·

Source: PubChem
